Results published in PubChem BioAssay (Tox21).
A number with no mark means an inactive call. Records with an inconclusive call do not appear. Where a call stands in place of a potency, no number is given. Calls of active or inactive are those of the source. Unless noted, calls follow the shape of the dose curve; as a rule, active = well fitted curve in the direction sought with a large enough effect in the repeat runs; inconclusive = weak or mixed curves; inactive = no such curve, though single readings can be large; an effect the other way counts as inactive or inconclusive.

Legend:
[1] = qHTS assay to identify small molecule antagonists of the estrogen receptor alpha (ER-alpha) signaling pathway using the BG1 cell line in the presence of 0.1 nM 17-beta-estradiol - cell viability counter screen (AID 1259241); also: nearly all actives have a fitted effect of over 40% in size
Method in brief: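 Cells were plated and left 24 hr, compounds in DMSO were pinned in, 17beta-estradiol was added to 0.1 nM final, and after 22 hr CellTiter-Fluor reagent was added for 30 min before fluorescence was read.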

[2] = qHTS assay to identify small molecule antagonists of the androgen receptor (AR) signaling pathway using the MDA cell line in the presence of 0.5 nM R1881 - cell viability counter screen (AID 1259242); also: nearly all actives have a fitted effect of over 45% in size
Method in brief: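 Fluorescence from CellTiter-Fluor, which reports protease activity of live cells, was read 30 min after reagent addition to MDA-kb2 cells that had been incubated 16 hr with compound and 0.5 nM R1881.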

[3] = target: Estrogen receptor (Homo sapiens) (UniProt P03372); assay: qHTS assay to identify small molecule antagonists of the estrogen receptor alpha (ER-alpha) signaling pathway using the BG1 cell line in the presence of 0.1 nM 17-beta-estradiol (AID 1259244); also: nearly all actives have a fitted effect of over 50% in size
Method in brief: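 Quantitative high-throughput screen in VM7Luc4E2 cells: compound plus 0.1 nM E2 (final), 22 h, 37C, 5% CO2; ONE-Glo added, 30 min room temperature, luminescence measured.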

[4] = qHTS assay to identify small molecule phospholipidosis (PLD) inducers (AID 1259344; active = well fitted curve in the direction sought with a large enough effect; an effect the other way counts as inactive or inconclusive)
Method in brief: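 Fluorescent phospholipid staining (LipidTOX Red) measured by automated microscopy in fixed HepG2 cells after 24 h treatment; nuclei counterstained with Hoechst 33342; amiodarone as reference inducer.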

[5] = qHTS assay to identify small molecule HDAC inhibitors (AID 1259364); also: nearly all actives have a fitted effect of over 45% in size; also: potency is read from the fitted curve at half-maximal effect
Method in brief: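 Endogenous HDAC class I/II activity was measured in wild-type HCT-116 cells by HDAC-Glo luminescence after 2 h compound treatment.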

[6] = qHTS assay to identify small molecule HDAC inhibitors - cell viability counter screen (AID 1259365); also: series mostly up to about 92 µM; nearly all actives have a fitted effect of over 50% in size
Method in brief: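 Counter screen in wild-type HCT-116 cells: compounds dissolved in DMSO are pin-transferred onto overnight-plated cells and left 2hr at 37C. ATP-based CellTiter-Glo luminescence then measures viable cells.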

[7] = qHTS assay to identify small molecule agonists of the sonic hedgehog signaling (Shh) pathway - cell viability counter screen (AID 1259366); also: nearly all actives have a fitted effect of over 50% in size
Method in brief: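 Cells are plated at 2,000 per well and left 4hr at 37C, 5% CO2 before compound addition. After 23hr of treatment, CellTiter-Fluor reagent is added for 1hr at 37C and fluorescence is measured.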

[8] = qHTS assay to identify small molecule antagonists of the sonic hedgehog signaling (Shh) pathway - cell viability counter screen (AID 1259367); also: nearly all actives have a fitted effect of over 55% in size
Method in brief: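 Using CellTiter-Fluor, viability of Gli1-Luc reporter 3T3 cells is read by fluorescence in the wells used for the Shh luciferase assay. Treatment lasts 23 hr with conditioned medium, then reagent 1 hr at 37C.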

[9] = qHTS assay to identify small molecule agonists of the sonic hedgehog signaling (Shh) pathway (AID 1259368; calls by dose curve;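 also: NIH/3T3-derived 3T3Gli1-Luc cells carrying a stable Gli1-driven firefly luciferase reporter; series mostly up to about 92 µM; nearly all actives have a fitted effect of over 15% in size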)
Method in brief: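 Luminescent signal was taken as a measure of Gli1-controlled luciferase expression in stably transfected NIH/3T3-derived cells that had been treated for 24 hr with compounds delivered in DMSO.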

[10] = target: Estrogen receptor beta (Homo sapiens) (UniProt Q92731); assay: qHTS assay to identify small molecule antagonists of the estrogen receptor beta (ER-beta) signaling pathway (AID 1259378; active = well fitted inhibition curve with a large enough effect in the signal ratio in the repeat runs, not every such curve was filed as active; the % refers to the signal ratio)
Method in brief: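 Antagonist mode: compounds added to beta-lactamase reporter HEK293T ER-beta-UAS cells stimulated with E2 (1nM final), 16 hr at 37C. LiveBLAzer B/G FRET substrate, 2 hours room temperature, fluorescence read-out.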

[11] = qHTS assay to identify small molecule agonists of the androgen receptor (AR) signaling pathway in the presence of an antagonist - cell viability counter screen (AID 1259379);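 also: MDA-kb2 human breast cancer cells carrying an MMTV luciferase reporter; series mostly up to about 92 µM; nearly all actives have a fitted effect of over 25% in size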
Method in brief: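 In MDA-kb2 cells (human breast carcinoma, MMTV-luciferase), compounds at 15 concentrations plus 3.0uM nilutamide; 16 hr, 37C, 0% CO2; CellTiter-Fluor fluorescence read for viability.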

[12] = qHTS assay to identify small molecule agonists of the estrogen receptor beta (ER-beta) signaling pathway - cell viability counter screen (AID 1259380); also: nearly all actives have a fitted effect of over 30% in size
Method in brief: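 Viability of ER-beta-UAS-bla HEK293T cells was determined by CellTiter-Glo luminescence following 16 hr treatment with test compounds at 37C.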

[13] = target: Estrogen receptor (Homo sapiens) (UniProt P03372); assay: qHTS assay to identify small molecule agonists of the estrogen receptor alpha (ER-alpha) signaling pathway in the presence of an antagonist (AID 1259383; calls by dose curve; also: nearly all actives have a fitted effect of over 15% in size; also: potency is read from the fitted curve at half-maximal effect; as to activation: top concentration of the series differs between compounds)
Method in brief: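 In VM7Luc4E2 cells, 4,000 per well, compounds at 15 concentrations were co-incubated 22hr at 37C with 10.0nM final ICI-182,780. Luminescence from the stably transfected 4×ERE-luciferase reporter was recorded 30min after ONE-Glo addition.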

[14] = qHTS assay to identify small molecule agonists or antagonists of the thyroid stimulating hormone receptor (TSHR) signaling pathway - wild type cell line counter screen (AID 1259384; calls by dose curve)
Method in brief: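 Counter screen in untransfected Hek293: compounds (15-point titration, triplicate) plus phosphodiesterase inhibitor Ro20-1724 added after 18 h plating; 30 min RT. Intracellular cAMP via competitive d2/cryptate immunoassay, 1 h incubation.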

[15] = target: Thyrotropin receptor (Homo sapiens) (UniProt P16473); assay: qHTS assay to identify small molecule antagonists of the thyroid stimulating hormone receptor (TSHR) signaling pathway (AID 1259385; calls by dose curve; also: nearly all actives have a fitted effect of over 20% in size)
Method in brief: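 Antagonist mode: compound-treated TSHR-expressing HEK293 cells were stimulated with 1.5 ng/mL TSH (final) in presence of Ro20-1724 for 30 min at RT. HTRF cAMP detection after 1 h; each compound tested at 15 concentrations, triplicate.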

[16] = qHTS assay to identify small molecule antagonists of the sonic hedgehog signaling (Shh) pathway (AID 1259369; calls by dose curve; also: nearly all actives have a fitted effect of over 45% in size)
Method in brief: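 Screening used 3T3Gli1-Luc cells at 2,000 per well, compounds delivered in DMSO, and conditioned medium as agonist stimulus; plates incubated 24hr at 37 C and 5% CO2 before a 30min luciferase step.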

[17] = target: Estrogen receptor beta (Homo sapiens) (UniProt Q92731); assay: qHTS assay to identify small molecule agonists of the estrogen receptor beta (ER-beta) signaling pathway (AID 1259377; active = well fitted activation curve with a large enough effect in the signal ratio in the repeat runs, not every such curve was filed as active; the % refers to the signal ratio)
Method in brief: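 Agonist mode cell assay in GripTite HEK293T cells expressing an ER-beta fusion that drives beta-lactamase from an Upstream Activator Sequence; 16 hr compound exposure at 37C, then 2 h LiveBLAzer B/G FRET substrate at room temperature, fluorescence read-out.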

[18] = qHTS assay to identify small molecule antagonists of the estrogen receptor beta (ER-beta) signaling pathway - cell viability counter screen (AID 1259382);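 also: HEK293T cells carrying ER-beta-UAS-bla reporter stimulated with estradiol; series mostly up to about 92 µM; nearly all actives have a fitted effect of over 55% in size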
Method in brief: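 Tox21 10K library tested in qHTS format on ER-beta-bla HEK293T cells stimulated with 1nM E2; 16 hr treatment at 37C. Same-well CellTiter-Glo luminescence served as the cell viability measure.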

Chain of Estrogen receptor beta (Homo sapiens) (Q92731 whole entry, looked up, the tested form may be a part): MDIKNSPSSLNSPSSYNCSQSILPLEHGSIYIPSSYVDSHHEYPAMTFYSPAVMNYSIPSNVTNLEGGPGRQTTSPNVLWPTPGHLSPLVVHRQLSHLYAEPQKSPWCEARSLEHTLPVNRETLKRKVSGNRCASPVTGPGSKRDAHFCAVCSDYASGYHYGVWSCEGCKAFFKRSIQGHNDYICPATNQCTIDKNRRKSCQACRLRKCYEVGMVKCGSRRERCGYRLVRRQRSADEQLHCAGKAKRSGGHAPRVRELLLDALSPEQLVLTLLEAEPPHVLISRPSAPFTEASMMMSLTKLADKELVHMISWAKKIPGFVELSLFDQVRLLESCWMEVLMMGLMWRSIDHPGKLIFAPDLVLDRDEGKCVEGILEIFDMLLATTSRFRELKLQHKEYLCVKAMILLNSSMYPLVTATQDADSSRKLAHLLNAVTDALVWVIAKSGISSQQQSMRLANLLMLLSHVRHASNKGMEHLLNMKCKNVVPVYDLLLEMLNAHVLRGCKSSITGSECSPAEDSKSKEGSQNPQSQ
Chain of Thyrotropin receptor (Homo sapiens) (P16473 whole entry, looked up): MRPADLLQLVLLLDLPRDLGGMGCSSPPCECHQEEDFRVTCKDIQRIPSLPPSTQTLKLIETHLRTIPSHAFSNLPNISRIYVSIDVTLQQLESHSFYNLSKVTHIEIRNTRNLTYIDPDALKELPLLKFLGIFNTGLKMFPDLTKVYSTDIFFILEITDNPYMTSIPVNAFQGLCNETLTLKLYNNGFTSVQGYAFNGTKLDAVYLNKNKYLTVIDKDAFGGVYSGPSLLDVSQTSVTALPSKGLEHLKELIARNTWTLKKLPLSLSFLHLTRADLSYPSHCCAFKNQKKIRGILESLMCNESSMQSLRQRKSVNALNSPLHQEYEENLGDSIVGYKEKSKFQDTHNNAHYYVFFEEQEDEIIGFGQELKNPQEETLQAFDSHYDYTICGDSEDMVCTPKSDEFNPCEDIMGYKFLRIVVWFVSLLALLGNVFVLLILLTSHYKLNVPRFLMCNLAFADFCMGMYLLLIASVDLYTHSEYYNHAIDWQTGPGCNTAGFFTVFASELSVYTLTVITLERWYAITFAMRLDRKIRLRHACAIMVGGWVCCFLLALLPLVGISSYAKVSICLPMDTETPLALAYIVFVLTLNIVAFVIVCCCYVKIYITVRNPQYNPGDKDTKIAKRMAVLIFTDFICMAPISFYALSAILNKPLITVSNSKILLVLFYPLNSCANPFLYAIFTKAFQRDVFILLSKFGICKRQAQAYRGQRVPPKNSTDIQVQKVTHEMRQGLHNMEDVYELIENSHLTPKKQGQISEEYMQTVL
Chain of Estrogen receptor (Homo sapiens) (P03372 whole entry, looked up): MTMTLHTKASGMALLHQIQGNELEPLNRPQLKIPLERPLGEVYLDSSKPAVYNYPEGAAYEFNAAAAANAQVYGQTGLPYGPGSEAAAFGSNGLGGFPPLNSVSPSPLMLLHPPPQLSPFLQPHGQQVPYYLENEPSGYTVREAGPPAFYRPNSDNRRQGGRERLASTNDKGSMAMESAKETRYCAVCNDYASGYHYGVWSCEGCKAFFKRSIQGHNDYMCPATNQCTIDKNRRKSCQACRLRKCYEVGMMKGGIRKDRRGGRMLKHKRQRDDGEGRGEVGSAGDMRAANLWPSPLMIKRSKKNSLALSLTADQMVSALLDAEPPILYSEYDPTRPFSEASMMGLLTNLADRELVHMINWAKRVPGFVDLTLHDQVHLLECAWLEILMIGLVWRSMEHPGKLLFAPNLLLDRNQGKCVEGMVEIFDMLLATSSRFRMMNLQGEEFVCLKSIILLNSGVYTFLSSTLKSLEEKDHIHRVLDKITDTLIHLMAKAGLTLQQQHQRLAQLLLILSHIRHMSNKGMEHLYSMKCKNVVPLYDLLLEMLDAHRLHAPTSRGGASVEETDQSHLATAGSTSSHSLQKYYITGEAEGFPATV

| Structure (SMILES) | outcome [1] | outcome [2] | Potency [3] | outcome [4] | Potency [5] | outcome [6] | Potency [7] | Potency [8] | outcome [9] | Potency [10] | Potency [11] | Potency [12] | Potency [13] | Potency [14] | Potency [15] | Potency [16] | outcome [17] | Potency [18] |
| --- | --- | --- | --- | --- | --- | --- | --- | --- | --- | --- | --- | --- | --- | --- | --- | --- | --- | --- |
| NC(=O)c1cc([N+](=O)[O-])cc([N+](=O)[O-])c1 | inactive | inactive | inactive | inactive | inactive | inactive | inactive | inactive | inactive | inactive | inactive | inactive | inactive | inactive | inactive | – | – | – |
| CC(=O)CCc1ccc2c(c1)OCO2 | inactive | inactive | inactive | – | inactive | inactive | inactive | inactive | inactive | – | inactive | inactive | inactive | inactive | inactive | inactive | – | – |
| COC(=O)C1=CCCN(C)C1 | inactive | inactive | inactive | inactive | inactive | inactive | inactive | inactive | inactive | inactive | inactive | inactive | inactive | inactive | inactive | – | inactive | inactive |
| Cc1coc2c1CCC(C)C2 (configuration not stated) | inactive | inactive | inactive | – | inactive | inactive | inactive | inactive | inactive | inactive | inactive | inactive | inactive | inactive | inactive | – | inactive | inactive |
| OC(c1ccc(F)cc1)(c1cncnc1)c1ccccc1Cl (configuration not stated) | inactive | inactive | inactive | – | inactive | inactive | inactive | inactive | inactive | – | inactive | inactive | inactive | inactive | inactive | – | inactive | inactive |
| CC(C)NCC(O)c1ccc(N)c(C#N)c1 (configuration not stated) | inactive | inactive | inactive | inactive | inactive | inactive | inactive | inactive | inactive | – | inactive | inactive | inactive | – | – | – | inactive | inactive |
| c1coc(-c2nc3ccccc3[nH]2)c1 | inactive | inactive | inactive | – | 0.611 µM (active) | inactive | inactive | inactive | inactive | inactive | inactive | – | 7.7 µM (active) | inactive | – | inactive | – | inactive |
| O=NN1CCN(N=O)CC1 | inactive | inactive | inactive | – | inactive | inactive | inactive | inactive | inactive | inactive | inactive | inactive | inactive | inactive | inactive | inactive | – | inactive |
| CCSC(=O)N(CC)C1CCCCC1 | inactive | inactive | inactive | – | inactive | inactive | inactive | inactive | inactive | – | inactive | – | inactive | inactive | inactive | inactive | – | inactive |
| CCCCP(CCCC)CCCC | inactive | inactive | inactive | – | inactive | inactive | inactive | inactive | inactive | inactive | inactive | – | inactive | inactive | inactive | – | – | inactive |
| O=C(NCO)NCO | inactive | inactive | inactive | – | inactive | inactive | inactive | inactive | inactive | – | inactive | inactive | inactive | inactive | inactive | inactive | – | inactive |
| C[C@@H]1CN(C2CCC(C#N)(c3ccc(F)cc3)CC2)CC[C@]1(C(=O)O)c1ccccc1 (some centres not stated) | inactive | inactive | inactive | inactive | inactive | inactive | inactive | inactive | – | inactive | inactive | inactive | inactive | inactive | inactive | inactive | inactive | inactive |
| Nc1cnn(-c2ccccc2)c(=O)c1Cl | inactive | inactive | inactive | – | inactive | inactive | inactive | inactive | inactive | inactive | inactive | inactive | inactive | inactive | – | inactive | inactive | inactive |
| CCOc1nc(C(Cl)(Cl)Cl)ns1 | inactive | inactive | inactive | – | inactive | inactive | inactive | inactive | inactive | inactive | inactive | – | inactive | inactive | inactive | inactive | – | inactive |
| CCCCc1ccc(O)cc1 | inactive | inactive | inactive | – | inactive | inactive | inactive | inactive | inactive | inactive | inactive | inactive | inactive | inactive | inactive | inactive | inactive | inactive |
| Cc1nnc2n1-c1sc(CCC(=O)N3CCOCC3)cc1C(c1ccccc1Cl)=NC2 | inactive | inactive | inactive | inactive | inactive | inactive | – | inactive | inactive | – | inactive | inactive | inactive | inactive | inactive | inactive | – | inactive |
| N#Cc1ccncc1 | inactive | inactive | inactive | – | inactive | inactive | inactive | inactive | inactive | inactive | inactive | – | inactive | – | – | inactive | – | inactive |
| C1CCC(C2CCCCC2)CC1 | inactive | inactive | inactive | – | inactive | inactive | inactive | inactive | inactive | inactive | inactive | – | inactive | inactive | inactive | inactive | inactive | – |
